Rows were chosen to be rich in hits. Some 6.8% of all compounds tested hit in one or more screens of this group.
A340 absorber: compound absorbs light at 340 nm; compound absorbance at 340 nm, fold over control; fold change at 10 µM; 65,000 tested, under 10 active;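 active means at 10 µM dose, initial 340 nm absorbance at least 2 fold that of control wells; inactive means change under 2 fold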;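 further: initial absorbance extrapolated from kinetic A340 decline of NADH oxidation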
MK inhibit: blocks S. pneumoniae mevalonate kinase | purified MK, PK/LDH-coupled NADH absorbance 340 nm | inhibition, % at 10 µM | hit rate 0.48% among 65,000;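 active means ranked among the strongest by inhibition in the single 10 µM screen, a fixed top-ranked set picked for dose follow-up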
NADH coupling: inhibitors of enzymes used to reach an NAD/NADH endpoint | coupled PK/LDH NADH assays, four targets | hit rate 0.02% among 65,000 | IC50, µM (titrated, usually from 10 µM);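 active means single-dose screening hits from any of four coupled enzyme assays that gave an IC50 when retested across doses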;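 further: the DPM-DC format reads NADH fluorescence rather than 340 nm absorbance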
Spn PMK inh: inhibitors of Streptococcus pneumoniae phosphomevalonate kinase; purified PMK, PK/LDH-coupled NADH absorbance 340 nm; inhibition, % at 10 µM; hit rate 0.49% among 65,000;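 active means top-ranked compounds by inhibition in the single 10 µM screen, taking a fixed number of the strongest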
Fluor 339 460: intrinsic fluorescence of library compounds, ex339/em460 – biochemical, MLSMR library, data from DPM-DC assay, artefact control, profiling panel; fluorescence fold increase at 10 µM; compound autofluorescence, ex339/em460 nm, NADH buffer; hits give high values; 1 = no-compound wells, NADH background; hit rate 5.5% among 65,000;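 active means at 10 µM, mean starting fluorescence two-fold or more over control wells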;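 further: signal is the first read of a kinetic run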
Spn DPM-DC inh: S. pneumoniae DPM-DC inhibition; purified DPM-DC, PK/LDH coupled NADH fluorescence; calls only at 10 µM; hit rate 0.49% among 65,000; AID 556;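 active means the 320 compounds with the highest percent inhibition in the single-dose primary screen, excluding strongly autofluorescent ones, cut at about 32% in these data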;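 further: kinetic rate of NADH fluorescence loss reporting ADP formed by the decarboxylase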
A number is an active result; i = inactive; nt = not tested or not shown; + = active, no number.

SMILES	A340 absorber	MK inhibit	NADH coupling	Spn PMK inh	Fluor 339 460	Spn DPM-DC inh
COC(=O)C1=C(C)NC2=C(C(=O)CCC2)C1c1cccc(C)n1 (configuration not stated)	i	i	i	i	3.95	nt
Fc1ccc(-c2nc3nc4ccccc4nc3n2Cc2ccco2)cc1	i	i	i	i	i	i
Cc1cc(N2CCCCC2)n2nc(C)c(-c3ccccc3)c2n1	i	i	i	i	i	i
CCOC(=O)CNC(=O)CSc1nnc(-c2ccccc2OC)n1CC	i	i	i	i	i	i
O=C(CN(CCc1ccccc1)C(=O)CNS(=O)(=O)c1ccc(F)cc1)NCC1CCCO1 (configuration not stated)	i	i	i	i	i	i
COc1cc(C(=O)NCc2nnc(SCC(=O)N3CCc4ccccc43)o2)cc(OC)c1OC	i	i	i	i	i	i
CN1CCN(CCCNC(=O)c2cn(C3CCCCC3)c(=O)c3c2c2ccccc2n3C)CC1	i	i	i	i	2.08	nt
CCC1c2ccc(C)n2CCN1C(=O)Nc1ccccc1C(=O)OC (configuration not stated)	i	i	i	i	2.53	i
O=C(O)c1cc(NCc2ccc3c(c2)OCO3)ccc1N1CCOCC1	i	i	i	i	2.5	i
CN1CCN(CCCNC(=O)c2cc3c(-c4ccc(Cl)cc4)nn(C)c3s2)CC1	i	i	i	i	2.1	nt
COc1ccc(S(=O)(=O)N2CCOCC2)cc1C(=O)Nc1cc(C)on1	i	i	i	i	i	i
COC(=O)c1ccc(COc2ccc3c(C)c(C)c(=O)oc3c2)o1	i	i	i	i	2.2	nt
CN(C)c1ccc(-c2nc3ccccc3n2C)cc1	i	i	i	25	3.6	nt
CCOC(=O)CSc1nnc(-c2cccnc2)n1Cc1ccccc1	i	i	i	i	i	i
O=C(NCC1CCCO1)c1nnc(Cc2ccc(F)cc2)o1 (configuration not stated)	i	i	i	i	i	i
N#Cc1nc(-c2ccco2)oc1N1CCOCC1	i	i	i	i	3.92	nt
Cc1cc(C)n2nc3nc(N4CCCC4)nc(-c4ccccc4)c3c2n1	i	i	i	i	3.2	i
COc1ccc(S(=O)(=O)c2c(N)n(Cc3ccco3)c3nc4ccccc4nc23)cc1	i	i	i	i	3.8	nt
CCn1c(CC(C)C)n[nH]c1=S	i	44	i	i	i	i
COCc1cc(=O)n2[nH]c(-c3ccccc3)cc2n1	i	i	i	i	2.1	nt
COc1ccc(N2CCN(c3ccc(NC(=O)C4CCCCC4)cc3C#N)CC2)cc1	i	i	i	i	2.2	i
CC(=O)N1CCN(c2ccc(Oc3nnnn3-c3ccccc3)cc2)CC1	i	i	i	i	i	i
CCCCOC(=O)Nc1cc(OC)c(Cl)cc1OC	i	i	i	i	i	i
COCCNC(=O)CSc1nc2ccc(N3CCOCC3)cc2c(=O)n1CCc1ccccc1	i	i	i	i	4.1	nt
CCCS(=O)(=O)N1CCCC(C(=O)NCC2CCCO2)C1 (configuration not stated)	i	i	i	i	i	i
SMILES	A340 absorber	MK inhibit	NADH coupling	Spn PMK inh	Fluor 339 460	Spn DPM-DC inh
O=C(Nc1ccc2oc(-c3ccccc3)nc2c1)c1ccc2c(c1)OCCO2	i	i	i	i	3.19	i
COc1ccccc1-c1cc(C2CC2)nc(N)c1C#N	i	i	i	i	2.1	nt
c1cncc(C2Nc3ccccc3-c3nc4ccccc4n32)c1 (configuration not stated)	i	i	i	i	i	i
CCOC(=O)CC(Nc1nc(N2CCOCC2)nc(N2CCOCC2)n1)c1ccccc1Cl (configuration not stated)	i	i	i	i	i	i
CCCCS(=O)(=O)c1sc2nc(C)cc(C)c2c1N	i	i	i	i	2	i
COc1cccc(NC(=O)c2oc3ccccc3c2NC(=O)c2ccc3c(c2)OCO3)c1	i	i	i	i	2.6	i
CC1(C)C(=O)OC(c2cccs2)C(C)(C)C1=O (configuration not stated)	i	i	i	i	i	i
COc1ccccc1N1CCN(S(=O)(=O)c2cnc[nH]2)CC1	i	i	i	i	i	i
Cc1ccc(C)c(N(CC(=O)NC2CCCCC2)C(=O)CCC(=O)Nc2ccccn2)c1	i	i	i	i	i	i
CCOC(=O)Cc1nnc2c(Nc3ccc(Cl)cc3)nc3nonc3n12	i	i	i	i	i	i
